High-throughput results from PubChem.
Lassa entry inh: blocks Lassa virus binding to or entry into cells | Lassa virus pseudotype entry inhibition, cell reporter | Potency, µM (series often up to 37.9 µM), inactives show at the top dose activity change, negative = inhibition, most hits filed as inhibitors | 1.2% of 300,000 active; calls by dose curve; tested in HEK293 cells; note: potency is the fitted concentration of half-maximal effect; % is set by controls: 0 for no effect and ±100 for the full control effect; nearly all actives have a fitted effect of over 50% in size
FMDV antiviral: blocks foot and mouth disease virus; AID 1159524; FMDV antiviral cell-based qHTS; 1.2% of 410,000 active; Potency, µM (series often up to 57.9 µM), without a hit: top-dose activity change, negative = inhibition, actives largely listed as inhibitors; calls by dose curve; tested in HEK293T cells; note: read-out not given here; potency is the fitted concentration of half-maximal effect; % is set by controls: 0 for no effect and ±100 for the full control effect; nearly all actives have a fitted effect of over 45% in size
Shiga toxin inh: Shiga toxin inhibition. Vero cells, Shiga toxin protein synthesis inhibition reporter. inhibition, % at 38.7 µM. 9.2% of 290,000 active; in the data active = inhibition mostly above about 28%, no sharp cut-off; inactive = mostly below about 43%; note: 0% is about no effect
MARV entry inh: blocks Marburg virus binding to or entry into cells | Marburg virus pseudotyped entry inhibition, cell reporter | Potency, µM (series often up to 37.8 µM), for inactives: at the top dose activity change, negative = inhibition, hits mostly inhibitors | 1.8% of 300,000 active; calls by dose curve; tested in HEK293 cells; note: potency is the fitted concentration of half-maximal effect; % is set by controls: 0 for no effect and ±100 for the full control effect
CHX counter: counter-screen for Shiga toxin inhibitors: cycloheximide protein synthesis inhibition; cell reporter, cycloheximide protein synthesis inhibition counterscreen; max response, %; 12% of 300,000 active; AID 2314; in the data active = max response mostly above about 13%, no sharp cut-off; inactive = mostly below about 14%; note: read at 38.3 µM for the half of the compounds with a filed dose; 0% is about no effect
HCV inh: blocks hepatitis C virus; Huh7.5.1 HCVcc-Cre infection, luciferase reporter, 44 h; Potency, µM (series often up to 41.8 µM), without a hit: at the highest dose activity change, negative = inhibition, hits mostly inhibitors; 3.4% of 340,000 active; AID 651820; active = well fitted inhibition curve with a large enough effect; inconclusive = small, poorly fitted or top-dose-only effect, or another doubt; inactive = no such curve, though single readings can be large or run the other way; note: potency is the fitted concentration of half-maximal effect; % is set by controls: 0 for no effect and ±100 for the full control effect
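HCVcc-Cre virus at an moi near 0.5 was added right after compound to cells cultured 4 h from seeding (1,000 cells/well). Luciferase activity was determined 44 h later, 15 min after substrate addition at RT.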
* marks the source's active call; other numbers are inactive results; ? = inconclusive; . = no result shown; + = active, no number; [ ] = dose if it differs, or a comment. Hits are enriched below; roughly 13% of the tested compounds scored in any of these assays.

SMILES	Lassa entry inh	FMDV antiviral	Shiga toxin inh	MARV entry inh	CHX counter	HCV inh
Cc1nnc(SCC(=O)Nc2nsc(-c3ccc(C(C)(C)C)cc3)n2)s1	.	41.8%	31.8	.	23.2*	3.1%
Cc1ccc(OCCCn2c(=O)sc3ccccc32)cc1	4.6%	16.8%	18.8	?	24.2*	-4.7%
CC(OC(=O)c1n[nH]c2ccccc12)C(=O)Nc1ccccc1[N+](=O)[O-] (stereo unspecified)	-27.4%	-13.8%	.	?	.	-6.0%
CCOc1ccc(-c2nnc(SCC(=O)Nc3ccc(C)cc3C)o2)cc1	-19.1%[46.1 µM]	-8.4%	.	-16.4%[46.1 µM]	.	.
O=S(=O)(CCc1nc2ccccc2[nH]1)c1ccc(Cl)cc1	1.6%	-6.0%	13.1	-9.1%	10.6	1.8%
CCN(CC)c1ccc(/C=C2\C(=O)NC(=S)N(C)C2=O)o1	24.3%[46.1 µM]	3.9%	110.3*	?	44.8*	-24.5%
COc1cc(NC(=O)c2c(-c3ccccc3Cl)noc2C)c2ncccc2c1	?	-29.5%	.	20.1%[46.1 µM]	.	?
O=C1CCN(CCc2ccccc2)CCN1[C@H](CSc1ccc(Br)cc1)Cc1ccccc1	.	?	-5.5	.	-4.6	-17.1%
OCCC1CN(Cc2cnc(-c3ccc(Cl)cc3)nc2)CCN1C1CCCC1 (stereo unspecified)	-4.6%	?	11.1	?	0.9	7.08µM*
O=C(Nc1ncc(Cc2ccccc2Cl)s1)c1ccc(-c2cccc([N+](=O)[O-])c2)o1	.	?	-16.0	5.6%	0.6	22.4µM*
O=C(CSc1ncccn1)NCc1ccc2c(c1)OCO2	15.4%[46.1 µM]	0.0%	24.7*	-2.5%[46.1 µM]	31.2	14.8%
O=C(/C=C/c1ccc2c(c1)OCO2)Nc1c(C(=O)O)[nH]c2ccccc12	-27.8%	4.8%	54.7*	?	50.5*	2.2%
COCCN(C(=O)COC(=O)c1ccc2ccccc2c1)c1c(N)n(Cc2ccccc2)c(=O)[nH]c1=O	.	-21.2%	.	.	.	.
COc1ccc(S(=O)(=O)N(C)C[C@H]2Oc3ccc(NS(=O)(=O)c4ccccc4)cc3CC(=O)N([C@H](C)CO)C[C@@H]2C)cc1	.	-11.7%	.	.	.	-6.0%
COc1cccc(-c2nnc(SCC(=O)N(C(C)C)C(C)C)o2)c1	?	24.9%	55.8*	5.3%	19.5	-24.5%
Cc1cccc(/C=N/NC(=O)c2ccc3c(c2)OCCO3)c1O	.	.	54.7*	.	13.9	.
Cc1ccc(CC(=O)Nc2ccc(C(=O)N3CCCCC3)cc2)cc1	-24.7%	0.5%	22.2	-26.4%[46.1 µM]	8.5	4.3%
COc1cc(/C=C(\C#N)c2nc3ccccc3[nH]2)cc(Br)c1OCc1ccc(F)cc1	?	?	-6.0	-22.7%	11.3	?
CC(Sc1nc2ccccc2s1)C(=O)NC1CCCc2ccccc21 (stereo unspecified)	1.8%	-14.6%	13.2	-21.3%	4.9	-21.7%
Cc1ccccc1C(=O)NNC(=O)c1ccc(F)cc1	2.0%	53.4%	62.1	16.9%	19.6*	1.9%
Cc1ccc(C)c2sc(NC(=O)c3ccc(N4CCCCC4)c([N+](=O)[O-])c3)nc12	8.1%	-15.6%	34.8	-42.1%	-1.6	?
COc1ccc(C(=O)NCCN(C)C)c2nc3ccccc3cc12	?	-11.1%	.	1.26µM*	.	?
c1ccc(CCc2nc(-c3cccnc3)no2)cc1	3.7%	41.6%	52.6*	2.7%[46.1 µM]	22.5*	11.2µM*
O=C(CCc1ccc(O)cc1)NN=Cc1ccc2c(c1)OCO2	.	61.0%	.	.	.	.
O=C(c1ccc(Cl)cc1)C1CCCN(Cc2cccc3ncccc23)C1 (stereo unspecified)	.	?	-8.2	.	1.8	7.94µM*
SMILES	Lassa entry inh	FMDV antiviral	Shiga toxin inh	MARV entry inh	CHX counter	HCV inh
COC(=O)c1sc2ncccc2c1OCc1ccc(Cl)cc1	-8.7%	12.7%	-4.3	8.2µM*	-2.2	-5.7%
CCN(CC1CCCO1)C(=O)c1cc(COc2cc(C)c(Cl)c(C)c2)on1 (stereo unspecified)	.	27.0%	72.8*	.	43.8*	-29.3%
C=C(C)CSc1nncn1/N=C/c1ccc(OC)cc1	?	54.6%	140.5*	?	55.2*	45.1%
CC1CCc2c(sc(NC(=O)c3ccco3)c2C(=O)O)C1 (stereo unspecified)	?	-0.7%	126.1*	3.55µM*	39.8*	?
COc1ccc(S(=O)(=O)N2CCCCC2c2cc(C(=O)NC(C)C)no2)cc1 (stereo unspecified)	.	-8.1%	.	.	.	.
COc1ccccc1C(c1nnnn1Cc1ccco1)N1CCN(c2cccc(C)c2C)CC1 (stereo unspecified)	9.2µM*	-3.3%	43.4*	?	28.0*	12.6µM*
CN(C(=O)c1cc2c(=O)n3ccccc3nc2n1C)c1ccccc1	0.7%[46.1 µM]	36.6%	.	.	.	.
Cc1ccc(C(=O)Cn2nnc(-c3cccs3)n2)cc1	.	38.2%	79.2*	.	31.7*	9.9%
Cc1ccc(C(=O)N/N=C\c2ccc([N+](=O)[O-])s2)cn1	?	?	-12.6	14.5%	-1.9	-5.1%
Cc1oc(-c2ccc(Cl)cc2)nc1CS(=O)CC(=O)NCCc1ccccc1 (stereo unspecified)	?	22.0%	.	.	.	.
O=C(/C=C/c1ccccc1[N+](=O)[O-])N1CCc2ccccc2C1	2.2%[46.1 µM]	16.6%	21.8	-4.2%[46.1 µM]	21.3*	-3.4%
O=C(NC1=NCCS1)c1ccc(OCC2CCCO2)cc1 (stereo unspecified)	?	-1.7%	51.5*	?	30.3*	-3.8%
OCc1ccccc1Cn1ccnc1	.	-10.5%	.	.	.	.
O=C(O)c1nn(-c2ccccc2)nc1-c1nn(-c2ccccc2)nc1C(=O)O	-4.2%	-25.7%	-20.7	-9.7%	0.6	24.3%
O=C(Nc1ccc(N2CCCC2)c(Cl)c1)c1cccnc1	-1.4%	24.0%	54.4*	-13.1%	38.6*	?
NC(=O)C(NC(=O)OCc1ccccc1)c1ccccc1 (stereo unspecified)	.	1.6%	.	.	.	2.1%
CC(=O)Nc1ccc(-c2csc(Nc3cccc(C)n3)n2)cc1	?	27.4%	73.5*	-15.1%	49.6*	12.6µM*
COc1ccc(C(=O)NC2CC2)cc1OC1CCN(Cc2ccccc2O)CC1	-6.3%	0.8%	-9.2	?	-0.7	.
Cc1ccc(/C(N)=N/OC(=O)Cc2cccs2)cc1	26.6%	46.1%	142.6*	?	50.4*	12.3%
CCCN=C1N(CC)C[C@@H]2[C@@H]3C(=O)N(C)C(=O)[C@@H]3[C@](CC)(C(=O)OC)N12	.	-6.1%	.	.	.	?
Cn1cccc1C(=O)N1CCC[C@@]2(CCN(Cc3ccc(C#N)cc3)C2)C1	.	-2.7%	.	.	.	.
Cc1cc2nc(-c3ccc[nH]c3=O)n(Cc3ccccc3F)c2cc1C	12.2%	19.5%	43.3*	?	37.6*	16.8%
CCn1nc(C)c(CNC(=O)Nc2ccc3c(c2)OCO3)c1C	21.4%	0.0%	91.3	0.6%	45.3*	2.8%
COc1ccc(N2CCN(c3ncccc3C#N)CC2)cc1	?	-3.8%	-1.1	?	10.9*	6.0%
O=C(CCCN1C(=O)/C(=C/c2ccccc2)SC1=S)N1CCOCC1	.	-10.3%	4.5	-1.6%[46.1 µM]	10.8	-6.9%
COc1ccc(NS(=O)(=O)c2ccc(NS(=O)(=O)c3ccc4c(c3)OCCO4)cc2)cc1	18.2%[46.1 µM]	25.8%	.	-6.8%[46.1 µM]	.	.
COC(=O)[C@@]1(Sc2ccc(C)cc2)CC(=O)N(c2ccc3c(ccn3C)c2)[C@@H]1c1ccccc1	.	-11.3%	.	.	.	.
O=C(CCc1ccccc1)N1CCN(c2ccc(F)cc2)CC1	-4.1%[46.1 µM]	-4.8%	-14.4	6.6%[46.1 µM]	-0.5	3.6%
